The sample as a whole holds a higher share of hits than the screen did.
Pf Dd2 growth: blocks in vitro growth of P. falciparum Dd2 | P. falciparum Dd2 growth, SYBR Green, 72 h | 4.3% of 120,000 active | Potency, µM (series often up to 28.9 µM), usual class: inhibitors; active = well fitted inhibition curve with a large enough effect; note: nearly all actives have a fitted effect of over 65% in size
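Readout: SYBR Green fluorescence, 485 nm excitation, 535 nm emission, after ~16 h lysis at 37C. Before that, Dd2-infected red cells (2.5% hematocrit) grew 72 h with compound, 29 uM top final concentration.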
A number is an active result; – = inactive; [ ] = remark or other dose.

SMILES	Pf Dd2 growth
COc1ccc(Cn2c(C3CCN(C(=O)c4ccc(F)cc4)CC3)n[nH]c2=O)cc1	–
CC(C)CCC(=O)N1CCC2(CC1)Nc1ccccc1NC2=O	–
CC1=C[C@@H](CNC(=O)COCC(=O)O)[C@H](C(C)C)C[C@H]1Cc1nc2ccc(F)cc2[nH]1	–
CCC(=O)Nc1ccc2nc(SCc3ccccc3)sc2c1	–
C=Cc1ccc(Cn2c(C(=O)O)c(CNC3CCCCC3)c3ccc(OC)cc32)cc1	11µM
CCC(=O)N1CCC(N(C(=O)CC)C2CCOCC2)CC1	–
CC(=O)N1Cc2ccccc2OC2(CCN(C(=O)CCc3c[nH]c4ccccc34)CC2)C1	–
Cc1ccc(NC(=O)N2CCc3c([nH]c4ccccc34)C2c2ccccc2F)c(Cl)c1 (stereo unspecified)	10µM
CSc1ccc(-c2ccc3c(c2)C(=O)N2CCN(C(=O)CC(C)(C)C)C[C@@H]2C(=O)N3)cc1	5.6µM
Cc1ccc(Nc2c(-c3ccc(N4CCOCC4)cc3)nc3ccc(Cl)cn23)cc1	–
Cc1[nH]c2ccccc2c1CC(=O)NC1CCCc2nc(N(C)C)ncc21 (stereo unspecified)	–
COc1ccc(-c2noc([C@@H]3C[C@H](NCc4ccc(F)cc4)CN3C)n2)cc1	–
COc1ccc(C(=O)N2CCC3(CC2)N=C(c2ccc(Cl)cc2)NO3)cc1OC	–
O=C(CC(c1ccccc1)c1ccccc1F)NCc1cccnc1 (stereo unspecified)	–
CCCn1cc(C(=O)NC(C)c2cnn(-c3cccc(F)c3)c2C)c(C)n1 (stereo unspecified)	–
COc1ccc(Nc2cc(C)c3cc(NC(=O)COc4cccc(C)c4)ccc3n2)cc1	4µM
Cc1cn2nc(C(=O)NCC(C)C)cc2c(N2CCCC2)n1	–
COc1ccc(CC(=O)NCc2ccc3c(c2)CCN3C(=O)c2ccccc2)cc1OC	–
COCC1CN(C(C)=O)CC12CCN(S(=O)(=O)c1c(C)noc1C)CC2 (stereo unspecified)	–
NC(=O)c1cccnc1N1CCC2(CCCN(Cc3cccc(F)c3F)C2)C1 (stereo unspecified)	–
CC(=O)N1Cc2ccccc2CC2(CCCN(CC3CCOCC3)C2)C1 (stereo unspecified)	–
COc1ccccc1CCNC(=O)C1CCN(c2nnc(C)c3c(C)n(-c4ccc(C)cc4)nc23)CC1	6.3µM
CCn1ncc(N2CCCC(CC(=O)NC3CCN(Cc4ccccc4)CC3)C2)cc1=O (stereo unspecified)	–
CN1C(=O)c2cccn2CC1CNC(=O)c1[nH]nc2c1COc1ccccc1-2 (stereo unspecified)	8.9µM
CCN1c2cc(C(=O)NCc3ccc(OC)cc3)ccc2C(=O)N2CCCCCC21 (stereo unspecified)	–
SMILES	Pf Dd2 growth
CC(C)Oc1ccc(CNC(=O)C2Cn3cccc3C(=O)N2)cc1 (stereo unspecified)	–
c1ccc(CN2CCCC3(CC(c4ccccn4)=NO3)C2)cc1 (stereo unspecified)	–
CCc1cc(N2CCC(N3CCSCC3)CC2)n2nccc2n1	–
COCCN1CC(CO)C2(CCN(C(=O)c3ccccc3)CC2)C1 (stereo unspecified)	–
O=C(c1ccccc1)N1CCC(c2n[nH]c(=O)n2-c2ccccc2)CC1	–
CCN1c2cc(C(=O)Nc3cccc(SC)c3)ccc2C(=O)N2CCCCCC21 (stereo unspecified)	6.3µM
O=C1CC[C@@H](CN(Cc2ccncc2)C(=O)c2ccc3nccn3c2)N1	–
CC(C)c1ccc(CC(=O)N2CCCc3ncc(C(=O)Nc4ccn(C)n4)cc32)cc1	–
Cc1ccc(CNC(=O)N2CCC(c3noc(-c4ccccc4)n3)C2)cc1 (stereo unspecified)	–[5.79 µM]
COc1ccc(-c2nn(-c3ccccc3)cc2CN2CCCC(C)(O)C2)c(F)c1 (stereo unspecified)	–
CC(C)(C)OC(=O)N1CCC(c2c(C(=O)NC3CCN(Cc4ccccc4)CC3)cnn2-c2cccc(F)c2)CC1	–
CN1C(=O)CCC2(CNC(=O)c3nn(C)c4ccccc34)CCCC=C12 (stereo unspecified)	–
CC(=O)N1CC2(Cc3ccccc31)CN(C(=O)c1ccc(Cl)nc1)C2	–
Cc1noc(-c2ccccc2Cl)c1C(=O)NCCCOC(C)C	–
COc1cccc(CNC(=O)Cn2c(=O)oc3cc(S(=O)(=O)N4CCC(C)CC4)ccc32)c1	–
CCC(N)(CC)c1cn(CC2CCCN(S(C)(=O)=O)C2)nn1 (stereo unspecified)	–
Cn1cc(CC(=O)N2CCCc3ncc(C(=O)NCc4ccoc4)cc32)c2ccccc21	–
CNC(=O)[C@@H](C1CCCCC1)N1CCC[C@H]1C(=O)N1CCOCC1	–
Cn1ncc2c(C(=O)NC3CC3)cc(-c3ccc(F)cc3)nc21	–
Cc1nc2c(c(-c3ccc(O)cc3)n1)CN(CC1CC1)CC2	–
O=C1[C@@H]2C[C@@H](CN2Cc2ccnc3ccccc23)Oc2ccccc2N1CC1CC1	–
Cc1nccn1CC1CCN(C(=O)c2cn(C3CCC(N)CC3)nn2)CC1 (stereo unspecified)	–

From PubChem BioAssay
